Assay results reported in the supplement of paper PMC7411054.

Legend:
Conditions in all cases: treatment time: 24 h
[1] = system: A549-ACTB-RAB5A; assay: lowest phenotypically active concentration; higher = less potent
How it was run: (§1)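 Fifteen reporter lines derived from A549, HepG2 and WPMY1 cells by gene editing, carrying BFP for segmentation plus GFP and RFP/FusionRed markers, were exposed to 0.3, 1, 3 or 9 µM for 24 h in four wells each and imaged live. Live-cell features from each well were normalised to solvent control wells. A well set counted as deviating when ≥3 of 4 wells lay beyond the 95th percentile of control Euclidean distances, and as reproducible when the median replicate Pearson correlation exceeded the 95th percentile of non-replicates. Phenotypic activity was assigned only when both criteria were met.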

[2] = system: A549-CANX-COX4; assay: as above
How it was run: as §1

[3] = system: A549-GM130-SQSTM1; assay: as above
How it was run: as §1

[4] = system: A549-TP53BP1-CLTA; assay: as above
How it was run: as §1

[5] = system: A549-TUBA1B-RELA; assay: as above
How it was run: as §1

[6] = system: HepG2-TP53BP1-CLTA; assay: as above
How it was run: as §1

[7] = system: A549-ACTB-RAB5A; assay: phenotypically active (imaging signature differs from DMSO and reproducible) at any of 0.3-9 uM (binary (1 = active, 0 = inactive)); higher = active
How it was run: as §1

[8] = system: A549-CANX-COX4; assay: as above
How it was run: as §1

[9] = system: A549-GM130-SQSTM1; assay: as above
How it was run: as §1

[10] = system: A549-TP53BP1-CLTA; assay: as above
How it was run: as §1

[11] = system: A549-TUBA1B-RELA; assay: as above
How it was run: as §1

[12] = system: HepG2-ACTB-RAB5A; assay: as above
How it was run: as §1

[13] = system: HepG2-CANX-COX4; assay: as above
How it was run: as §1

[14] = system: HepG2-GM130-SQSTM1; assay: as above
How it was run: as §1

[15] = system: HepG2-TP53BP1-CLTA; assay: as above
How it was run: as §1

[16] = system: HepG2-TUBA1B-RELA; assay: as above
How it was run: as §1

[17] = system: WPMY1-CANX-COX4; assay: as above
How it was run: as §1

[18] = system: WPMY1-GM130-SQSTM1; assay: as above
How it was run: as §1

[19] = system: WPMY1-TP53BP1-CLTA; assay: as above
How it was run: as §1

[20] = system: WPMY1-TUBA1B-RELA; assay: as above
How it was run: as §1

Structure (SMILES)	lowest phenotypically active concentration [1]	lowest phenotypically active concentration [2]	lowest phenotypically active concentration [3]	lowest phenotypically active concentration [4]	lowest phenotypically active concentration [5]	lowest phenotypically active concentration [6]	phenotypically active [7]	phenotypically active [8]	phenotypically active [9]	phenotypically active [10]	phenotypically active [11]	phenotypically active [12]	phenotypically active [13]	phenotypically active [14]	phenotypically active [15]	phenotypically active [16]	phenotypically active [17]	phenotypically active [18]	phenotypically active [19]	phenotypically active [20]
C[C@H]1[C@H]2CC[C@H]3[C@@H]4CC=C5C[C@@H](N(C)C)CC[C@]5(C)[C@H]4CC[C@]23CN1C [Conessine]	1 µM	9 µM	1 µM	3 µM	1 µM	1 µM	1 (active)	1 (active)	1 (active)	1 (active)	1 (active)	1 (active)	1 (active)	1 (active)	1 (active)	1 (active)	1 (active)	1 (active)	1 (active)	1 (active)
CC1(C)CC(=O)C2=C(C1)NC(=S)NC2c1cccc(O)c1 (stereo not given) [Dimethylenastron]	1 µM	3 µM	1 µM	3 µM	1 µM	1 µM	1 (active)	1 (active)	1 (active)	1 (active)	1 (active)	1 (active)	1 (active)	1 (active)	1 (active)	1 (active)	1 (active)	1 (active)	1 (active)	1 (active)
CCN(CCO)CCCOc1ccc2c(Nc3cc(CC(=O)Nc4cccc(F)c4)n[nH]3)ncnc2c1 [barasertib-HQPA]	≤ 0.3 µM	≤ 0.3 µM	≤ 0.3 µM	≤ 0.3 µM	≤ 0.3 µM	≤ 0.3 µM	1 (active)	1 (active)	1 (active)	1 (active)	1 (active)	1 (active)	1 (active)	1 (active)	1 (active)	1 (active)	1 (active)	1 (active)	1 (active)	1 (active)
Nc1nc(Cl)nc2c1ncn2[C@H]1C[C@H](O)[C@@H](CO)O1 [cladribine]	3 µM	1 µM	1 µM	3 µM	1 µM	≤ 0.3 µM	1 (active)	1 (active)	1 (active)	1 (active)	1 (active)	1 (active)	1 (active)	1 (active)	1 (active)	1 (active)	1 (active)	1 (active)	1 (active)	1 (active)
Cn1cc(-c2[nH]c3cc(NC(=O)[C@H](N)C4CCCCC4)cc4c3c2C=NNC4=O)cn1	9 µM	9 µM	9 µM	3 µM	9 µM	3 µM	1 (active)	1 (active)	1 (active)	1 (active)	1 (active)	1 (active)	1 (active)	1 (active)	1 (active)	1 (active)	1 (active)	1 (active)	1 (active)	1 (active)
N#Cc1c(C2CCNCC2)cc(-c2c(O)cccc2OCC2CC2)nc1N	9 µM	9 µM	9 µM	9 µM	9 µM	9 µM	1 (active)	1 (active)	1 (active)	1 (active)	1 (active)	1 (active)	1 (active)	1 (active)	1 (active)	1 (active)	1 (active)	1 (active)	1 (active)	1 (active)
COC(=O)Nc1nc2ccc(C(=O)c3cccs3)cc2[nH]1 [Nocodazole]	≤ 0.3 µM	≤ 0.3 µM	≤ 0.3 µM	≤ 0.3 µM	≤ 0.3 µM	≤ 0.3 µM	1 (active)	1 (active)	1 (active)	1 (active)	1 (active)	1 (active)	1 (active)	1 (active)	1 (active)	1 (active)	1 (active)	1 (active)	1 (active)	1 (active)
CO[C@H]1C[C@@H]2CC[C@@H](C)[C@@](O)(O2)C(=O)C(=O)N2CCCC[C@H]2C(=O)O[C@H]([C@H](C)C[C@@H]2CC[C@@H](OC(=O)C(C)(CO)CO)[C@H](OC)C2)CC(=O)[C@H](C)C=C(C)[C@@H](O)[C@@H](OC)C(=O)[C@H](C)C[C@H](C)C=CC=CC=C1C [Temsirolimus]	≤ 0.3 µM	≤ 0.3 µM	≤ 0.3 µM	3 µM	≤ 0.3 µM	≤ 0.3 µM	1 (active)	1 (active)	1 (active)	1 (active)	1 (active)	1 (active)	1 (active)	1 (active)	1 (active)	1 (active)	1 (active)	1 (active)	1 (active)	1 (active)
